{
  "source": "PubChem BioAssay AID1159580",
  "about": "(chemical genetic matrix, 2015)",
  "assay": "chemical genetic growth profiling, strain panel (AID 1159580);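 also: tested at 20 µM; growth read once vehicle control cultures reached saturation at 30 °C; 1 = growth at the plate median or of vehicle wells; lower values mean less growth of the strain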",
  "details": "S. cerevisiae deletion strains, growth OD",
  "note": "Where “and” joins values, the source holds several entries; their conditions need not be identical. Identical values can stand only once. Hit rate of the full screen: of about 5,500 compounds, about 2,000 (36%) were called active. Inconclusive results (about 18%) are left out. Rule as the data show it: active = normalized growth mostly below about 0.91 (no sharp cut-off); inconclusive = no clear call, values can overlap the other calls; inactive = mostly above about 0.92. This is one part of the list.",
  "data": [
    {"smiles": "COc1ccc2c(c1)O[C@@H]1COc3cc(OC)c(OC)cc3[C@@H]1C2=O", "values": [
      {"measurement": "normalized growth", "setting": "locus YAL021C, strain ccr4, stronger effect = lower value", "value": "0.977 (inactive)"},
      {"measurement": "normalized growth", "setting": "locus YAL026C, strain drs2, stronger effect = lower value", "value": "0.694 (active)"},
      {"measurement": "normalized growth", "setting": "locus YAL030W, strain snc1, stronger effect = lower value", "value": "0.663 (active)"},
      {"measurement": "normalized growth", "setting": "locus YBL061C, strain skt5, stronger effect = lower value", "value": "0.707 (active)"},
      {"measurement": "normalized growth", "setting": "locus YBR009C, strain hhf1, stronger effect = lower value", "value": "0.34 (active)"},
      {"measurement": "normalized growth", "setting": "locus YBR021W, strain FUR4, stronger effect = lower value", "value": "0.897 (inactive)"},
      {"measurement": "normalized growth", "setting": "locus YBR023C, strain chs3, stronger effect = lower value", "value": "0.819 (active)"},
      {"measurement": "normalized growth", "setting": "locus YBR171W, strain sec66, stronger effect = lower value", "value": "0.965 (inactive)"},
      {"measurement": "normalized growth", "setting": "locus YBR229C, strain ROT2, stronger effect = lower value", "value": "0.997 (inactive)"},
      {"measurement": "normalized growth", "setting": "locus YBR231C, strain swc5, stronger effect = lower value", "value": "0.554 (active)"},
      {"measurement": "normalized growth", "setting": "locus YBR279W, strain paf1, stronger effect = lower value", "value": "0.527 (active)"},
      {"measurement": "normalized growth", "setting": "locus YCL011C, strain gbp2, stronger effect = lower value", "value": "0.674 (active)"},
      {"measurement": "normalized growth", "setting": "locus YCL016C, strain dcc1, stronger effect = lower value", "value": "0.614 (active)"},
      {"measurement": "normalized growth", "setting": "locus YCL029C, strain bik1, stronger effect = lower value", "value": "0.68 (active)"},
      {"measurement": "normalized growth", "setting": "locus YCL061C, strain MRC1, stronger effect = lower value", "value": "0.354 (active)"},
      {"measurement": "normalized growth", "setting": "locus YCL069W, strain vba3, stronger effect = lower value", "value": "0.384 (active)"},
      {"measurement": "normalized growth", "setting": "locus YCR088W, strain abp1, stronger effect = lower value", "value": "0.823 (active)"},
      {"measurement": "normalized growth", "setting": "locus YDL005C, strain med2, stronger effect = lower value", "value": "0.979 (inactive)"},
      {"measurement": "normalized growth", "setting": "locus YDL035C, strain GPR1, stronger effect = lower value", "value": "0.906 (inactive)"},
      {"measurement": "normalized growth", "setting": "locus YDL040C, strain nat1, stronger effect = lower value", "value": "0.967 (inactive)"},
      {"measurement": "normalized growth", "setting": "locus YDL074C, strain BRE1, stronger effect = lower value", "value": "0.676 (active)"},
      {"measurement": "normalized growth", "setting": "locus YDL101C, strain DUN1, stronger effect = lower value", "value": "0.669 (active)"},
      {"measurement": "normalized growth", "setting": "locus YDL134C, strain PPH21, stronger effect = lower value", "value": "0.68 (active)"},
      {"measurement": "normalized growth", "setting": "locus YDL185W, strain tfp1, stronger effect = lower value", "value": "0.935 (inactive)"},
      {"measurement": "normalized growth", "setting": "locus YDL192W, strain arf1, stronger effect = lower value", "value": "0.893 (active)"},
      {"measurement": "normalized growth", "setting": "locus YDR001C, strain nth1, stronger effect = lower value", "value": "0.97 (inactive)"},
      {"measurement": "normalized growth", "setting": "locus YDR069C, strain doa4, stronger effect = lower value", "value": "1.02 (inactive)"},
      {"measurement": "normalized growth", "setting": "locus YDR101C, strain arx1, stronger effect = lower value", "value": "0.913 (active)"},
      {"measurement": "normalized growth", "setting": "locus YDR137W, strain rgp1, stronger effect = lower value", "value": "0.995 (inactive)"},
      {"measurement": "normalized growth", "setting": "locus YDR150W, strain NUM1, stronger effect = lower value", "value": "0.977 (inactive)"},
      {"measurement": "normalized growth", "setting": "locus YDR159W, strain sac3, stronger effect = lower value", "value": "0.864 (inactive)"},
      {"measurement": "normalized growth", "setting": "locus YDR162C, strain NBP2, stronger effect = lower value", "value": "0.752 (active)"},
      {"measurement": "normalized growth", "setting": "locus YDR195W, strain ref2", "value": "0.842 (active)"},
      {"measurement": "normalized growth", "setting": "locus YDR297W, strain sur2, stronger effect = lower value", "value": "0.652 (active)"},
      {"measurement": "normalized growth", "setting": "locus YDR318W, strain mcm21, stronger effect = lower value", "value": "0.516 (active)"},
      {"measurement": "normalized growth", "setting": "locus YDR334W, strain swr1, stronger effect = lower value", "value": "0.427 (active)"},
      {"measurement": "normalized growth", "setting": "locus YDR335W, strain msn5, stronger effect = lower value", "value": "0.867 (active)"},
      {"measurement": "normalized growth", "setting": "locus YDR388W, stronger effect = lower value", "value": "0.975 (inactive)"},
      {"measurement": "normalized growth", "setting": "locus YDR392W, strain spt3, stronger effect = lower value", "value": "0.131 (active)"},
      {"measurement": "normalized growth", "setting": "locus YDR502C, strain sam2, stronger effect = lower value", "value": "0.831 (active)"},
      {"measurement": "normalized growth", "setting": "locus YEL003W, strain gim4, stronger effect = lower value", "value": "0.531 (active)"},
      {"measurement": "normalized growth", "setting": "locus YEL037C, strain rad23, stronger effect = lower value", "value": "0.981 (inactive)"},
      {"measurement": "normalized growth", "setting": "locus YEL061C, strain CIN8 (second series), stronger effect = lower value", "value": "0.257 (active)"},
      {"measurement": "normalized growth", "setting": "locus YEL061C, strain CIN8, stronger effect = lower value", "value": "0.315 (active)"},
      {"measurement": "normalized growth", "setting": "locus YER015W, strain faa2, stronger effect = lower value", "value": "0.693 (active)"},
      {"measurement": "normalized growth", "setting": "locus YER016W, strain bim1, stronger effect = lower value", "value": "0.818 (active)"},
      {"measurement": "normalized growth", "setting": "locus YER110C, stronger effect = lower value", "value": "0.799 (active)"},
      {"measurement": "normalized growth", "setting": "locus YER111C, strain swi4, stronger effect = lower value", "value": "0.423 (active)"},
      {"measurement": "normalized growth", "setting": "locus YER155C, strain BEM2 (second series), stronger effect = lower value", "value": "0.163 (active)"},
      {"measurement": "normalized growth", "setting": "locus YER155C, strain BEM2, stronger effect = lower value", "value": "0.426 (active)"},
      {"measurement": "normalized growth", "setting": "locus YER167W, strain BCK2, stronger effect = lower value", "value": "0.684 (active)"},
      {"measurement": "normalized growth", "setting": "locus YFR010W, strain ubp6, stronger effect = lower value", "value": "1.02 (inactive)"},
      {"measurement": "normalized growth", "setting": "locus YGL078C, strain dbp3, stronger effect = lower value", "value": "0.933 (inactive)"},
      {"measurement": "normalized growth", "setting": "locus YGL086W, strain mad1, stronger effect = lower value", "value": "0.458 (active)"},
      {"measurement": "normalized growth", "setting": "locus YGL167C, strain pmr1, stronger effect = lower value", "value": "0.974 (inactive)"},
      {"measurement": "normalized growth", "setting": "locus YGL173C, strain kem1, stronger effect = lower value", "value": "0.954 (inactive)"},
      {"measurement": "normalized growth", "setting": "locus YGL227W, strain vid30, stronger effect = lower value", "value": "0.28 (active)"},
      {"measurement": "normalized growth", "setting": "locus YGL240W, strain doc1, stronger effect = lower value", "value": "0.916 (inactive)"},
      {"measurement": "normalized growth", "setting": "locus YGL248W, strain PDE1, stronger effect = lower value", "value": "0.649 (active)"},
      {"measurement": "normalized growth", "setting": "locus YGL253W, strain hxk2, stronger effect = lower value", "value": "0.633 (active)"},
      {"measurement": "normalized growth", "setting": "locus YGR135W, strain pre9, stronger effect = lower value", "value": "0.786 (active)"},
      {"measurement": "normalized growth", "setting": "locus YGR252W, strain gcn5, stronger effect = lower value", "value": "0.755 (active)"},
      {"measurement": "normalized growth", "setting": "locus YHR013C, strain ard1, stronger effect = lower value", "value": "0.558 (active)"},
      {"measurement": "normalized growth", "setting": "locus YHR027C, strain rpn1, stronger effect = lower value", "value": "0.999 (inactive)"},
      {"measurement": "normalized growth", "setting": "locus YHR030C, strain SLT2, stronger effect = lower value", "value": "0.547 (active) and 0.988 (inactive)"},
      {"measurement": "normalized growth", "setting": "locus YHR079C, strain IRE1 (second series), stronger effect = lower value", "value": "0.814 (active)"},
      {"measurement": "normalized growth", "setting": "locus YHR079C, strain IRE1, stronger effect = lower value", "value": "0.97 (inactive)"},
      {"measurement": "normalized growth", "setting": "locus YHR094C, strain hxt1, stronger effect = lower value", "value": "0.699 (active)"},
      {"measurement": "normalized growth", "setting": "locus YHR129C, strain ARP1, stronger effect = lower value", "value": "0.489 (active)"},
      {"measurement": "normalized growth", "setting": "locus YHR142W, strain chs7, stronger effect = lower value", "value": "0.195 (active)"},
      {"measurement": "normalized growth", "setting": "locus YHR200W, strain rpn10, stronger effect = lower value", "value": "0.939 (inactive)"},
      {"measurement": "normalized growth", "setting": "locus YIL066C, strain RNR3, stronger effect = lower value", "value": "0.675 (active)"},
      {"measurement": "normalized growth", "setting": "locus YIL073C, strain SPO22, stronger effect = lower value", "value": "0.903 (inactive)"},
      {"measurement": "normalized growth", "setting": "locus YIL125W, strain kgd1, stronger effect = lower value", "value": "0.989 (inactive)"},
      {"measurement": "normalized growth", "setting": "locus YIR030C, strain dcg1, stronger effect = lower value", "value": "0.879 (active)"},
      {"measurement": "normalized growth", "setting": "locus YJL092W, strain hpr5, stronger effect = lower value", "value": "0.822 (active)"},
      {"measurement": "normalized growth", "setting": "locus YJL095W, strain BCK1 (second series), stronger effect = lower value", "value": "0.488 (active)"},
      {"measurement": "normalized growth", "setting": "locus YJL095W, strain BCK1, stronger effect = lower value", "value": "0.332 (active) and 0.966 (inactive)"},
      {"measurement": "normalized growth", "setting": "locus YJL115W, strain asf1, stronger effect = lower value", "value": "0.819 (active)"},
      {"measurement": "normalized growth", "setting": "locus YJL129C, strain trk1, stronger effect = lower value", "value": "0.441 (active)"},
      {"measurement": "normalized growth", "setting": "locus YJL134W, strain LCB3, stronger effect = lower value", "value": "0.935 (inactive)"},
      {"measurement": "normalized growth", "setting": "locus YJL154C, strain vps35, stronger effect = lower value", "value": "0.982 (inactive)"},
      {"measurement": "normalized growth", "setting": "locus YJL164C, strain tpk1, stronger effect = lower value", "value": "0.438 (active)"},
      {"measurement": "normalized growth", "setting": "locus YJL166W, strain qcr8, stronger effect = lower value", "value": "0.208 (active)"},
      {"measurement": "normalized growth", "setting": "locus YJL168C, strain set2, stronger effect = lower value", "value": "0.978 (inactive)"},
      {"measurement": "normalized growth", "setting": "locus YJL187C, strain SWE1 (second series), stronger effect = lower value", "value": "0.822 (active)"},
      {"measurement": "normalized growth", "setting": "locus YJL187C, strain SWE1, stronger effect = lower value", "value": "0.589 (active)"}
    ]}
  ]
}
